The values that follow come from PubChem BioAssay (EPA / NIEHS).

The target of assay [1] is Transcription factor E2F1 (Homo sapiens) (UniProt Q01094). Nature of the assay: ATG_E2F_CIS: Attagene CIS-FACTORIAL HepG2 Assay for human E2F Transcription Factor 1 (AID 2282935). Particulars: HepG2 Attagene cis-reporter, E2F reporter RNA transcripts; actives raise or lower the signal. In a few lines: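 Multiplexed cis-reporter assay: HepG2, transient transfection, 24 h dosing, mRNA quantitation by labeled RT-PCR and CE.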

Assay [2] can be described thus: ATG_E_Box_CIS: Attagene CIS-FACTORIAL HepG2 Assay for human Enhancer Box (E-box) (AID 2282936). Particulars: HepG2 E-box cis-reporter transcription, actives raise or lower the signal. In a few lines: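 Multiplexed CIS reporter system in transiently transfected HepG2 cells measures native transcription factor activity. Reporter RNA after 24 h exposure is profiled by RT-PCR-capillary electrophoresis.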

The nature of assay [3]: ATG_M_61_CIS: Attagene CIS-FACTORIAL HepG2 Assay for M61 Transcription Factor (Internal Marker) (AID 2282937). Particulars: HepG2 Attagene CIS-FACTORIAL M61 internal marker reporter; actives raise or lower the signal. In a few lines:
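Transfect HepG2 with MRTUs; dose 24 h; isolate RNA; reverse-transcribe with DNase I treatment; PCR-amplify, FAM-label and cut with HpaI for 2 h at 37 C; resolve by CE. Bidirectional fitting against DMSO.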

Assay [4] is described as follows: ATG_EGR_CIS: Attagene CIS-FACTORIAL HepG2 Assay for human Early Growth Response 1 (EGR1) (AID 2282938). Particulars: HepG2 Attagene CIS-FACTORIAL EGR reporter mRNA; actives raise or lower the signal. In a few lines: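 After a 24 h treatment of transiently transfected HepG2 cells, total RNA was reverse-transcribed and reporter sequences PCR-amplified, labelled and run on capillary electrophoresis. Reporters sit under cis-regulatory promoters sensing endogenous factors.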

A short description of assay [5]: ATG_M_19_CIS: Attagene CIS-FACTORIAL HepG2 Assay for M19 Transcription Factor (Internal Marker) (AID 2282939). To be noted: HepG2 Attagene CIS-FACTORIAL M19 internal marker reporter; actives raise or lower the signal. The gist of the method: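 Following a 24 h exposure, RNA from transfected HepG2 cells was reverse-transcribed, PCR-amplified with reporter-specific primers, end-labelled with 6-FAM and HpaI-digested before capillary separation. Values represent gain or loss versus DMSO.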

Assay [6] is described as follows: ATG_ERE_CIS: Attagene CIS-FACTORIAL HepG2 Assay for Estrogen Response Element (ERE) (AID 2282940). Particulars: HepG2 ERE cis-reporter, Attagene RNA transcript; actives raise or lower the signal. In a few lines:
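HepG2, transient cis-reporter units, 24 h exposure. RNA isolated, oligo(dT) RT, reporter-specific PCR, FAM extension, HpaI cut, CE detection. Gain/loss-of-signal vs DMSO.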

Assay [7] in a line: ATG_Ets_CIS: Attagene CIS-FACTORIAL HepG2 Assay for human Erythroblast Transformation Specific (ETS) (AID 2282941). Particulars: HepG2 ETS cis-reporter transcription, actives raise or lower the signal. The gist of the method:
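Human HepG2 hepatoma cells were transiently transfected with promoter-driven reporter constructs and treated for 24 hours. Reporter transcripts were quantified by RT-PCR with fluorescent primer extension; bidirectional curve fitting used DMSO as reference.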

Assay [8] concerns the target Hepatocyte nuclear factor 3-beta (Homo sapiens) (UniProt Q9Y261). The assay can be described thus: ATG_FoxA2_CIS: Attagene CIS-FACTORIAL HepG2 Assay for human Forkhead box A2 (FOXA2) (AID 2282942). Particulars: HepG2 cis-reporter transcription factor activity, 24 h; actives raise or lower the signal. In a few lines:
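24 h dosing of HepG2 bearing cis-reporter constructs; mRNA readout by RT-PCR/CE fluorescence; bidirectional fit, DMSO baseline.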

The nature of assay [9]: ATG_FoxO_CIS: Attagene CIS-FACTORIAL HepG2 Assay for human Forkhead box O (FoxO) (AID 2282943). Particulars: HepG2 Attagene cis-reporter, FoxO element, mRNA; actives raise or lower the signal. In a few lines:
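24 h chemical exposure, HepG2 with transient cis-MRTU transfection. RNA extraction, oligo(dT) RT, reporter-specific PCR, primer-extension labelling, HpaI digestion, CE fragment analysis; bidirectional fit, DMSO baseline.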

Assay [10] can be described thus: ATG_GATA_CIS: Attagene CIS-FACTORIAL HepG2 Assay for human GATA Binding Protein (AID 2282944). To be noted: HepG2 GATA cis-element reporter, Attagene multiplex mRNA; actives raise or lower the signal. In a few lines: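 DMSO serves as negative control and baseline for bidirectional fitting of reporter mRNA changes. HepG2 cells bearing transiently transfected cis-promoter reporters were exposed 24 h; transcripts detected via RT-PCR and capillary electrophoresis.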

Assay [11] can be described thus: ATG_GLI_CIS: Attagene CIS-FACTORIAL HepG2 Assay for human Zinc Finger Protein GLI1 (AID 2282945). Particulars: HepG2, Attagene cis-factorial reporter mRNA, GLI element; actives raise or lower the signal. The gist of the method: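 HepG2 cells transiently transfected with cis-promoter multiplexed reporter units report endogenous transcription factor activity. After 24 h chemical exposure, reporter mRNA was quantified by RT-PCR, 6-FAM labelling, HpaI digestion and capillary electrophoresis, with bidirectional fitting against DMSO.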

Assay [12] has as its target Bile acid receptor (Homo sapiens) (UniProt Q96RI1). The assay can be described thus: ATG_IR1_CIS: Attagene CIS-FACTORIAL HepG2 Assay for human Nuclear Receptor Subfamily 1 Group H Member 4 (NR1H4), IR1 submotif (AID 2282946). Particulars: IR1 reporter transcription, actives raise or lower the signal. In a few lines:
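Transient MRTU transfection, HepG2; 24 h dosing; RNA → RT-PCR → 6-FAM primer extension → HpaI digest → capillary electrophoresis fluorescence. Gain/loss of signal fitted relative to DMSO.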

The nature of assay [13]: ATG_ISRE_CIS: Attagene CIS-FACTORIAL HepG2 Assay for human Interferon Regulatory Factor 1 (IRF1) binding to an Interferon-Stimulated Response Element (ISRE) (AID 2282948). To be noted: HepG2 ISRE cis-reporter (Attagene), mRNA transcription readout; actives raise or lower the signal. In a few lines:
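Cell-based cis-reporter assay; HepG2; 24 h exposure; reporter mRNA by RT-PCR plus capillary electrophoresis fluorescence; activity in either direction scored relative to DMSO.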

A short description of assay [14]: ATG_M_32_CIS: Attagene CIS-FACTORIAL HepG2 Assay for M32 Transcription Factor (Internal Marker) (AID 2282949).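 Further: background control marker of the multiplexed CIS panel rather than a real target.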 To be noted: HepG2 Attagene cis-factorial M32 reporter, mRNA; actives raise or lower the signal. The gist of the method: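 HepG2 cells transiently transfected with multiplexed cis-regulated reporter units, dosed 24 h. Reporter mRNA quantified by RT-PCR, 6-FAM labelling, HpaI digestion and capillary electrophoresis; bidirectional fit vs DMSO.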

Assay [15] can be described thus: ATG_M_06_CIS: Attagene CIS-FACTORIAL HepG2 Assay for M06 Transcription Factor (Internal Marker) (AID 2282950). Particulars: HepG2 Attagene CIS-FACTORIAL M06 internal marker reporter; actives raise or lower the signal. The gist of the method: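 Fluorescence-labelled RT-PCR products from cis-promoter reporter units, cut with HpaI and resolved by capillary electrophoresis, give the signal. Cells are human HepG2, dosed for 24 h. Serves as background control, fitted relative to DMSO.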

The target of assay [16] is Hepatocyte nuclear factor 6 (Homo sapiens) (UniProt Q9UBC0). The assay can be described thus: ATG_HNF6_CIS: Attagene CIS-FACTORIAL HepG2 Assay for human Hepatocyte Nuclear Factor 6 (HNF6) (AID 2282952). Particulars: HepG2 Attagene cis-factorial HNF6 reporter transcription; actives raise or lower the signal. In a few lines: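 HepG2 cells transiently transfected with cis-element-driven multiple reporter transcription units, dosed 24 h; reporter mRNA quantified by RT-PCR, FAM primer extension, HpaI digestion and capillary electrophoresis; bidirectional fit versus DMSO baseline.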

Assay [17] addresses Heat shock factor protein 1 (Homo sapiens) (UniProt Q00613). The assay can be described thus: ATG_HSE_CIS: Attagene CIS-FACTORIAL HepG2 Assay for human Heat Shock Transcription Factor 1 (HSE) (AID 2282953). To be noted: HepG2 HSE cis-reporter, Attagene RNA transcription; actives raise or lower the signal. The gist of the method: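 After a 24 h incubation with test chemical, transfected HepG2 cells were harvested for RNA; reporter transcripts were measured by RT-PCR and capillary electrophoresis. Values reflect gain or loss of signal relative to DMSO.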

A short description of assay [18]: ATG_MRE_CIS: Attagene CIS-FACTORIAL HepG2 Assay for human Metal Responsive Element (MRE) (AID 2282954). To be noted: HepG2 MRE cis-reporter transcription, Attagene multiplex; actives raise or lower the signal. The gist of the method:
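Step one: transfect HepG2 with cis-regulated reporter units. Step two: dose 24 h. Step three: isolate RNA, RT-PCR, 6-FAM label, HpaI digest, capillary electrophoresis. Fit bidirectionally to DMSO.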

Assay [19] is described as follows: ATG_GRE_CIS: Attagene CIS-FACTORIAL HepG2 Assay for human Glucocorticoid Response Elements (GRE) (AID 2282947). To be noted: HepG2 GRE cis-reporter, Attagene multiplex mRNA; actives raise or lower the signal. The gist of the method: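 Following 24 h chemical exposure of transiently transfected HepG2 cells, total RNA was reverse-transcribed and reporter cDNA amplified, fluorescently labelled and sized by capillary electrophoresis. Signal gain or loss was fitted relative to DMSO vehicle.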

For assay [20], the target named is Hypoxia-inducible factor 1-alpha (Homo sapiens) (UniProt Q16665). Nature of the assay: ATG_HIF1a_CIS: Attagene CIS-FACTORIAL HepG2 Assay for human Hypoxia Inducible Factor 1 (HIF1A) (AID 2282951). To be noted: HepG2 Attagene cis-factorial HIF1a reporter transcription; actives raise or lower the signal. In a few lines: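 After 24 h chemical exposure of reporter-transfected HepG2 cells, reporter cDNA was PCR-amplified, labelled by 6-FAM primer extension (2 min 95 C, 20 s 68 C, 10 min 72 C), HpaI-cut (2 h, 37 C) and analysed by CE.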

Active and inactive are the calls of the source. How the source made its calls: active means hit-call score of the fitted dose curve at least 0.9, where 1 is the maximum; inactive means score below 0.9.

Sequence of Heat shock factor protein 1 (Homo sapiens) (Q00613 whole entry, looked up): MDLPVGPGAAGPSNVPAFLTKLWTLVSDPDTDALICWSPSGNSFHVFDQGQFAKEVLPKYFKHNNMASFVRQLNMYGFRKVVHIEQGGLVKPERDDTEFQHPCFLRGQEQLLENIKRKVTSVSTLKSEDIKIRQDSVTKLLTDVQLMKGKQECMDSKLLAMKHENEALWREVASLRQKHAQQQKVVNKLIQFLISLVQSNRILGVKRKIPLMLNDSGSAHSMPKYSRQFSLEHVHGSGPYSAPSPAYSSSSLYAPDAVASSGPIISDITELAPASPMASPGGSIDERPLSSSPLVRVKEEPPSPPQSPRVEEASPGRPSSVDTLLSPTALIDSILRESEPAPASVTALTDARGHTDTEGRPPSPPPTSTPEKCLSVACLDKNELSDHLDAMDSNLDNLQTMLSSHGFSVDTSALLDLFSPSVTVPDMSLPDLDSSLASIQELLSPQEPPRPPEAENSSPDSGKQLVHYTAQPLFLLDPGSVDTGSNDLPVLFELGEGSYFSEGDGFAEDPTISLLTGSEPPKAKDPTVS
Sequence of Hypoxia-inducible factor 1-alpha (Homo sapiens) (Q16665 whole entry, looked up): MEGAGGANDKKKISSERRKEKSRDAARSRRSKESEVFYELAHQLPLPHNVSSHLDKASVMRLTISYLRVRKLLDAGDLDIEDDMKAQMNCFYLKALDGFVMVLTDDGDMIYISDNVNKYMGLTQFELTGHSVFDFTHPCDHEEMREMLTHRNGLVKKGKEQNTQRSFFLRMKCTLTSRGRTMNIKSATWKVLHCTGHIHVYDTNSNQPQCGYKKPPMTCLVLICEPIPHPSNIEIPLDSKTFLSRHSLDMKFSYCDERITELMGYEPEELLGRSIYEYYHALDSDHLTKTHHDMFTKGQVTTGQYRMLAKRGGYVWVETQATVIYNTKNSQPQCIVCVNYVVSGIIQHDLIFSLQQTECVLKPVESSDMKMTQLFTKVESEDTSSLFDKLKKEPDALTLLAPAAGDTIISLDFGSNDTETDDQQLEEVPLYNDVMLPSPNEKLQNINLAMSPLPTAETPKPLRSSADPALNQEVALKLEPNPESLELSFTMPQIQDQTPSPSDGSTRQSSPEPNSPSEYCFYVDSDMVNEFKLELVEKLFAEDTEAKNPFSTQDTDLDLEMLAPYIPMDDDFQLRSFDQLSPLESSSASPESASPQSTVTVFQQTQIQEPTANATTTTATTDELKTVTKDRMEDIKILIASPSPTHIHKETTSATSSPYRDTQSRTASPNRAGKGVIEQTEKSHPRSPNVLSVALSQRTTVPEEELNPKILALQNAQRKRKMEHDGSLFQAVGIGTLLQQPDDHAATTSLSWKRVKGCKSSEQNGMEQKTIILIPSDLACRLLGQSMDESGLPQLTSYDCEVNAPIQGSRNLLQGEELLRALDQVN
Sequence of Bile acid receptor (Homo sapiens) (Q96RI1 whole entry, looked up): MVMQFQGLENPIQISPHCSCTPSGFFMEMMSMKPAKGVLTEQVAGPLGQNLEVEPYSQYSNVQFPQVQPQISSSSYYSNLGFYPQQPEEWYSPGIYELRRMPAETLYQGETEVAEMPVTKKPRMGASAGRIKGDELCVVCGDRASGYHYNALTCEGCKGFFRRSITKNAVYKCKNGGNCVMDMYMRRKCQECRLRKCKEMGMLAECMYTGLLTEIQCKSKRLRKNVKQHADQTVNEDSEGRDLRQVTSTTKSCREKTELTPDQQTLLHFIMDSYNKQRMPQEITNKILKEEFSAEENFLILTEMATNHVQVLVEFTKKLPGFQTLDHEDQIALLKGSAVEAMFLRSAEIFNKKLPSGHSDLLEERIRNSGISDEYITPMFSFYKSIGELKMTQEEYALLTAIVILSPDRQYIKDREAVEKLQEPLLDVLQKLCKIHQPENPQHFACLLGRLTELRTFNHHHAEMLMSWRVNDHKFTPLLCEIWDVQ
Sequence of Transcription factor E2F1 (Homo sapiens) (Q01094 whole entry, looked up): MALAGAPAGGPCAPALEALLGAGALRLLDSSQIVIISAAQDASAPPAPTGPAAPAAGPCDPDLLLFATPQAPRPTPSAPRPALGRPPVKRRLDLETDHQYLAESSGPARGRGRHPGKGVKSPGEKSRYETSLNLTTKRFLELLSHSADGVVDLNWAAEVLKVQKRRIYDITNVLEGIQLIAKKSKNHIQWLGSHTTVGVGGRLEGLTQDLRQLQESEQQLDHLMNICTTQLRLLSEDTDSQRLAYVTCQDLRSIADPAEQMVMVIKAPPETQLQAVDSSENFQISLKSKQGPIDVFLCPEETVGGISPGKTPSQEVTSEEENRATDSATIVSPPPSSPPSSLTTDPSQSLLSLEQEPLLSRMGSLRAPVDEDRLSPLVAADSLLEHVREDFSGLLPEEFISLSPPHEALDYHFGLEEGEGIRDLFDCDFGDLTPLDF
Sequence of Hepatocyte nuclear factor 6 (Homo sapiens) (Q9UBC0 whole entry, looked up): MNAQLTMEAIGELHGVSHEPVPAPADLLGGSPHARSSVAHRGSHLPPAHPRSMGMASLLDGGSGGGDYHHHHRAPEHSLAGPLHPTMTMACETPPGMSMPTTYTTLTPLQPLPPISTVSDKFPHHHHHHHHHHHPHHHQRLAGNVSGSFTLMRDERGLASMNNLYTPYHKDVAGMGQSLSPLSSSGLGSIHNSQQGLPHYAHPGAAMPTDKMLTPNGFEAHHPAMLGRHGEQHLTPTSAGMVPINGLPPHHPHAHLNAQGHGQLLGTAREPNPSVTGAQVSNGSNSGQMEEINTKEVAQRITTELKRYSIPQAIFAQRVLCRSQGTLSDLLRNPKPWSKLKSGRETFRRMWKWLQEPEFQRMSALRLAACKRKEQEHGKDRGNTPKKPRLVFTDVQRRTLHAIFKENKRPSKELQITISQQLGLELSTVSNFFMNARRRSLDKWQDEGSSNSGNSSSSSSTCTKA
Sequence of Hepatocyte nuclear factor 3-beta (Homo sapiens) (Q9Y261 whole entry, looked up): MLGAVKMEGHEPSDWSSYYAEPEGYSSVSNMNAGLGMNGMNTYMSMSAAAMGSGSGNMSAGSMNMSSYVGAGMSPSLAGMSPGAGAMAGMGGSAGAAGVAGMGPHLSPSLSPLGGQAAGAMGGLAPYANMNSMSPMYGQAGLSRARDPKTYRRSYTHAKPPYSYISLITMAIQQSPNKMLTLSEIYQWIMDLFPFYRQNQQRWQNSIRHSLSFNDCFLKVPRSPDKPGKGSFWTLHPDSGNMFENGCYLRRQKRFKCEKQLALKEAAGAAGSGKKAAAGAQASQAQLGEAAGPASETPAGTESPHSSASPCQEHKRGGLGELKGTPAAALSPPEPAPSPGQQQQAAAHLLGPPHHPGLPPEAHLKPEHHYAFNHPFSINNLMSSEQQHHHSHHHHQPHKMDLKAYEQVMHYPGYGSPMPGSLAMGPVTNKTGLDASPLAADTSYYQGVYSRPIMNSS

In general, AC50 refers to the concentration giving half of the maximal activity seen. Consider `Oc1ccc(/C=C/c2cc(O)cc(O)c2)cc1`, for which the result in assay [1], in assay [2], in assay [3], in [4], in assay [5] and in assay [8] was inactive. In addition, the compound was classed as inactive in assay [9], in assay [10], in assay [11], in assay [12], in [14] and in [15]. For the same compound, the compound was classed as inactive in assay [16], in assay [17] and in assay [18]. Besides, the AC50 was 6.81 µM (active) in assay [6], 153 µM (active) in [7] and 100 µM (active) in assay [13].

With `Cn1ccnc1`, the compound was classed as inactive in assay [1], in [2], in assay [3], in assay [4], in [5] and in assay [6]. In addition, the outcome in assay [7], in [8], in assay [9], in assay [10], in [11] and in assay [12] was inactive. Moreover, the outcome in assay [19], in [14], in assay [15], in assay [16], in [17] and in assay [18] was inactive.

For the compound `CC(=O)/C=C/C1C(C)=CCCC1(C)C` (stereo unspecified), the compound was called inactive in assay [1], in [2], in assay [3], in assay [4], in [5] and in [7]. The outcome in assay [8], in [9], in assay [10], in assay [11], in [12] and in [13] was inactive. Further, the outcome in assay [14], in [15], in assay [20], in assay [16], in assay [17] and in [18] was inactive. For the same compound, in [6], the AC50 was 44.7 µM (active).

Turning to `Cc1c[nH]c(=O)[nH]c1=O`, the outcome in assay [1], in assay [2], in assay [3], in assay [4], in assay [5] and in assay [6] was inactive. For the same compound, the compound was called inactive in [7], in assay [8], in [9], in assay [10], in assay [11] and in assay [12]. In addition, the outcome in assay [13], in [14], in assay [15], in [20], in assay [16] and in assay [17] was inactive. Further, the outcome in assay [18] was inactive.

For `O=C(O)c1cc(O)c2ccccc2c1O`, the AC50 in assay [1] was 59.1 µM (active); in [2], 8.86 µM (active); in assay [6] it was 0.513 µM (active); in assay [7], 57.9 µM (active); in [9], 52 µM (active); in [11] it was 33.4 µM (active). In addition, the AC50 in [12] is 33.4 µM (active); in assay [20], 48.9 µM (active). Further, the compound was called inactive in assay [3], in assay [4], in assay [5], in [8], in [10] and in assay [13]. Also, the compound was called inactive in assay [14], in [15], in [16], in [17] and in assay [18].

As for `Oc1c(Cl)cc(Cl)c(Cl)c1Cl`, the result in assay [1], in assay [2], in [3], in [5], in assay [6] and in assay [7] was inactive. In addition, the compound was classed as inactive in assay [8], in assay [9], in assay [10], in assay [11], in assay [12] and in [13]. The outcome in assay [14], in assay [15], in assay [20] and in [17] was inactive. The half-maximal activity concentration (AC50) in [4] is 100 µM (active); in assay [16], 51.7 µM (active); in assay [18] it was 70.8 µM (active).

Consider `CCCCCCCCCCCC(=O)N(C)CC(=O)O`, for which the call in assay [1], in assay [2], in assay [3], in assay [4], in [5] and in assay [7] was inactive. For the same compound, the compound was classed as inactive in assay [8], in assay [9], in [10], in assay [11], in assay [19] and in assay [13]. The compound was classed as inactive in assay [14], in assay [15], in [20], in assay [16], in [17] and in assay [18]. The AC50 in assay [6] is 14.3 µM (active).
